High-throughput results (PubChem)
IL1B secr inh – inflammasome signaling inhibition, IL-1 beta readout; 360,000 tested, 4.7% active; activity change, % at 57.5 µM; THP-1 LPS/ATP IL-1B secretion, AlphaLISA, 16 h; stronger effect = lower value; in the data active = activity change below about -50%; inconclusive = mostly about -30% to -49%
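Secreted IL-1B measured by AlphaLISA bead assay after 16 h compound exposure of THP-1 cells; compounds (final up to 57.5 uM) added 1 h before LPS (250 ng/mL) and ATP (1.25 mM) stimulation; lower signal means less secretion.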
ELG1 repair inh – inhibitors of ELG1-dependent DNA repair in HEK293T cells; HEK293T ELG1-luciferase reporter, luminescence, 16 h; DNA damage induced by 5-fluorouridine; Potency, µM (doses to about 46.1 µM), hits mostly inhibitors; 330,000 tested, 2.3% active; AID 504467; note: nearly all actives have a fitted effect of over 55% in size
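In this reporter screen, reduction of luminescence relative to DMSO vehicle indicated activity. Compounds and 5-fluorouridine were added together to 2,000 cells per well, incubated for 16 hr at 37 °C, then developed with ONE-Glo.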
TDP1 cell noCPT – qHTS for Inhibitors of human tyrosyl-DNA phosphodiesterase 1 (TDP1): qHTS in cells in absence of CPT. DT40 Tdp1-/- hTDP1 cells, no CPT, ATP luminescence, 48 h. Potency, µM (titrated, usually from 46.2 µM), usual class: inhibitors. 420,000 tested, 15% active; note: nearly all actives have a fitted effect of over 55% in size
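Readout: luminescence from CellTiter-Glo after 30 min in the dark at RT. Cells: DT40 Tdp1-/- with stable hTDP1, 400/well. Exposure: compounds alone, ≥48 hr, 37 °C.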
Giardia killer – Giardia lamblia killing; Giardia lamblia trophozoite viability; activity change, % at 7.66 µM, hits read low; 340,000 tested, 0.15% active; in the data active = activity change below about -80%; inconclusive = between about -30% and that limit;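 note: parasites exposed to compound for two days anaerobically before the ATP read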
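Media and compound were dispensed first, then trophozoites at 100 cells/well; plates sat 48 hrs at 37 deg C without oxygen before ATP luminescence reagent was added and read after 15-30 min at room temperature.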
DT40 TDP1 CPT – DT40-hTDP1 cell growth loss with CPT | chicken DT40 Tdp1-/-;hTDP1 cells + 20 nM CPT, ATP luminescence, 48 h | Potency, µM (series often up to 46.2 µM), actives largely listed as inhibitors | 420,000 tested, 12% active | AID 686979; note: nearly all actives have a fitted effect of over 55% in size
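Cell growth measured by CellTiter-Glo luminescence after a minimum 48 h, 37 C compound exposure with 20 nM CPT in Tdp1-knockout DT40 cells stably expressing hTDP1, seeded 400/well; qHTS titration format.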
TDP1 inh – inhibitors of human tyrosyl-DNA phosphodiesterase TDP1; recombinant TDP1, AlphaScreen DNA substrate cleavage; Potency, µM (titrated, usually from 130 µM), actives largely listed as inhibitors; AID 485290; Q9NUW8; 350,000 tested, 0.28% active; note: nearly all actives have a fitted effect of over 40% in size
Target sequence (Q9NUW8 whole entry, looked up): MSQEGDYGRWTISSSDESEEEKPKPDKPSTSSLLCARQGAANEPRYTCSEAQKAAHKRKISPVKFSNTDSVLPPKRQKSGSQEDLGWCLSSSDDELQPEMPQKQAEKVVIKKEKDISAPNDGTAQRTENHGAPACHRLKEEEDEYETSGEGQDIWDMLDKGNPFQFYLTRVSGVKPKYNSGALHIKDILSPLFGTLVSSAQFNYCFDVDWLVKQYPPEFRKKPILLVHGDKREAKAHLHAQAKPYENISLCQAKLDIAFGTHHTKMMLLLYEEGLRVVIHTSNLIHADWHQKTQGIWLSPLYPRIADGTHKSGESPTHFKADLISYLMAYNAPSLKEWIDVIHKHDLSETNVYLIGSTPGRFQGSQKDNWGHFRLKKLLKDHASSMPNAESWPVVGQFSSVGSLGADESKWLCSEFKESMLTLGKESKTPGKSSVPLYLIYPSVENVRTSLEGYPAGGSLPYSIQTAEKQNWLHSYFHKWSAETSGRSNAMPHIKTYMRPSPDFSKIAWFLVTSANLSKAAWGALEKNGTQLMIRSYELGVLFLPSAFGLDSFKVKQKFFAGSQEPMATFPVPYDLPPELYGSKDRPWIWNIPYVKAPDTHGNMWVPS
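Steps: enzyme plus compound, 15 min RT; add biotin/phosphotyrosine-FITC oligonucleotide (15 nM final), react 5 min; add donor/acceptor beads (10 ug/ml final), 10 min; read AlphaScreen. Tdp1 at 1 nM final.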
A number is an active result; – = inactive; ? = inconclusive; · = no result shown; [ ] = dose if it differs, or a comment. A selection: hits, their analogues and other compounds. The true share with any hit is near 19%. Unless noted, calls come from the whole dose curve; as a rule, active = well fitted curve in the direction sought with a large enough effect; inconclusive = small, poorly fitted or top-dose-only effect, or another doubt; inactive = no such curve, though single readings can be large; an effect the other way counts as inactive or inconclusive.

SMILES | IL1B secr inh | ELG1 repair inh | TDP1 cell noCPT | Giardia killer | DT40 TDP1 CPT | TDP1 inh
CC(C)N(C(=O)CSc1ccc(S(=O)(=O)N2CCCCC2)cn1)C(C)C | – | – | – | – | 16µM | –
CCc1cc(=O)oc2cc(C)c(CN3CCCCC3)c(O)c12 | – | – | – | – | – | ·
Cc1ccc(C(=O)N2CC(=O)Nc3ccc(C)cc3C2c2ccccc2)cc1 (stereo not given) | – | – | ? | – | ? | ·
CC(=O)c1ccc(NC(=O)CSc2cn(CC(=O)N(C(C)C)C(C)C)c3ccccc23)cc1 | · | · | 15µM | · | ? | –
Cc1ccc(NC(=O)Cn2sc3nc(C)cc(C)c3c2=O)c(Cl)c1 | – | ? | 2.9µM | – | 2.9µM | ·
O=C(NC1CCCCC1)C1c2ccccc2OCC(=O)N1Cc1ccccc1 (stereo not given) | – | · | ? | · | – | ·
CCOc1ccc(NC(=O)Nc2ccc(Br)cn2)cc1 | – | ? | ? | – | – | –
Cc1cc(NC(=O)/C=C/c2cccc(Cl)c2)n(-c2nc3ccccc3[nH]2)n1 | – | ? | 12µM | – | – | –
O=C(NCc1ccco1)c1cccc2c1C(=O)c1ccc(N3CCC(Cc4ccccc4)CC3)cc1S2(=O)=O | – | ? | 13µM | – | 13µM | –
CN(C(=O)CSc1nc2ccc(NC(=O)c3ccccc3F)cc2s1)c1ccccc1 | · | · | 9.2µM | · | 14.6µM | –
CC(=O)Nc1ccc(S(=O)(=O)N(C)CC(=O)OCC(=O)N2CC(C)OC(C)C2)cc1 (stereo not given) | – | – | – | – | – | ·
C/C=C(\C)C(=O)NCCN1C2=NC[C@H](C(C)C)N2C[C@H]1Cc1ccc(O)cc1 | – | – | – | – | – | –
CC(C(=O)Nc1ccc(F)cc1Cl)N1CCN(S(=O)(=O)c2cccs2)CC1 (stereo not given) | ? | ? | ? | – | ? | –
O=C(Nc1cccc(NC(=O)c2ccccc2F)c1)c1ccccc1 | -54 | – | ? | – | ? | –[12.3 µM]
COc1ccc(OC)c(C(=O)c2c(C)oc3cc(Br)c(O)c(CN(C)C)c23)c1 | – | · | 20.6µM | – | ? | ·
COC(=O)c1ccc2c(=O)n(CCCCCC(=O)N3CCN(c4ccc(F)cc4)CC3)c(=O)[nH]c2c1 | – | 2.9µM | 12µM | – | 16µM | –
CC(C)(C)c1ccc(S(=O)(=O)NNC(=O)C2CCN(Cc3cccc(F)c3)CC2)cc1 | -54.2 | – | – | – | – | –
CCOc1ccc(OCC)c(S(=O)(=O)N2CCN(c3cccc(C)c3C)CC2)c1 | · | · | · | · | · | –
CC(C)c1cc(=O)n2[nH]c(SCc3ccc(Cl)cc3)nc2n1 | – | – | – | – | – | ·
CNCCCCOc1ccccc1Cc1ccccc1 | · | · | 8.4µM | · | 7.5µM | –
COc1nc(Cl)cn(-c2ccc(C)cc2)c1=O | – | – | – | – | – | –
CCOc1ccc(C2C(C(=O)Nc3ccccc3)=C(C)Nc3nc(SCc4cccc(OC)c4)nn32)cc1 (stereo not given) | · | · | – | · | – | –
O=C(NC1CCCCC1)C(c1cccs1)N(CCCN1CCOCC1)C(=O)c1ccc(-c2ccccc2)[nH]1 (stereo not given) | – | ? | 15µM | – | ? | –
COCCN(C(=O)COC(=O)/C=C/c1ccc(Cl)c(Cl)c1)c1c(N)n(Cc2ccccc2)c(=O)[nH]c1=O | – | · | 18µM | – | 16µM | ·
CC(C)c1ccc(NC(=O)CN2C(=O)NC3(CCCC3)C2=O)cc1 | – | ? | ? | – | ? | –
SMILES | IL1B secr inh | ELG1 repair inh | TDP1 cell noCPT | Giardia killer | DT40 TDP1 CPT | TDP1 inh
CCOc1cc(/C=N/NC(=O)Cc2ccc(C(F)(F)F)cc2[N+](=O)[O-])ccc1O | – | – | – | – | – | –
COc1ccc(CN2C[C@H]3CCCN3c3cc(Br)ccc3S2(=O)=O)cc1 | – | ? | 0.92µM | – | 2.1µM | –
Cc1ccc(S(=O)(=O)CCNC(=O)Cc2ccc(Cl)cc2)cc1 | – | – | – | – | – | –
COc1cc2ccnc(C=NO)c2cc1OC | ? | · | 21µM | · | 21µM | ·
COc1ccc(-c2cnc3c(NC=O)cc(-c4ccc(C(=O)N5CCOCC5)cc4)cn23)cc1OC | ? | · | 3.3µM | · | 4.1µM | ·
O=C(NCCN1CCOCC1)c1ccc2c(c1)N(Cc1ccccc1)CCS2 | – | – | ? | – | ? | –
CCC(O)C1CCN(Cc2cn(Cc3ccccc3)nc2-c2cc3ccccc3o2)CC1 (stereo not given) | – | ? | ? | – | ? | –
CCOC(=S)SCC(=O)Nc1ncc(C)s1 | -98 | – | 23µM | – | ? | –
O=C(NCc1nnc2n1CCN(Cc1ccc(C(F)(F)F)cc1)CC2)c1cccc(F)c1 | · | · | ? | · | –[9.04 µM] | ·
COc1ccc(-c2cc(-c3ccccc3)c(C#N)c(S(C)=O)n2)cc1 (stereo not given) | -96 | – | 3.3µM | – | 3.3µM | –
O=C(NCC(O)c1ccc([N+](=O)[O-])cc1)C1=COCCO1 (stereo not given) | – | – | – | – | – | –
CCCCN(C1CCS(=O)(=O)C1)S(=O)(=O)c1ccc(OC)cc1 (stereo not given) | – | – | – | – | – | –
Cc1cc(C)c(CN2CCN(CCCn3ccc(NC(=O)OCc4ccccc4)nc3=O)CC2)c(C)c1 | -55 | · | 18µM | – | 18µM | ·
Cn1cc(C(=O)c2cccc(Cl)c2)cc1/C=N\O | -64 | – | – | – | – | –
COc1ccc(N=Cc2cc3c(cc2O)OC(N)=C(C#N)C3c2ccccc2)cc1 (stereo not given) | – | ? | 21µM | – | ? | –
COc1ccc(C(CNC(=O)CNC(=O)c2ccccc2)N2CCCC2)cc1 (stereo not given) | – | – | – | – | – | –
COC(=O)CCn1[nH]c(=O)c2ccccc2c1=O | – | – | – | – | – | –
CC1CN(C(=O)c2cc3cc(Br)ccc3[nH]2)CC(C)O1 (stereo not given) | – | – | ? | – | – | ·
COc1ccc(-n2nnnc2C2c3ccccc3C(=O)N2C2CCN(Cc3ccccc3)CC2)cc1 (stereo not given) | – | · | 16.4µM | · | ? | ·
c1ccc(CCOn2ccnc2)cc1 | – | – | – | – | – | ·
O=C(c1ccc(Cl)cc1)C1CCN(C(=O)c2ccc(F)cc2)CC1 | – | ? | 10µM | – | 21µM | ·
Cc1cccc(C)c1NC(=O)CNC(=O)c1ccc(N2CCCC2)c([N+](=O)[O-])c1 | ? | ? | – | – | – | –
Cc1ccc(-c2c(C(=O)N/N=C/c3c[nH]c4ccccc34)nnn2-c2nonc2N)cc1 | – | ? | 16.4µM | – | ? | –
O=C(Oc1ccc(OC(=O)c2ccco2)c(S(=O)(=O)c2ccc(Br)cc2)c1)c1ccco1 | – | – | ? | – | – | –
Cc1cc(C(=O)Nc2ccc(F)cc2)c2ccccc2n1 | – | – | – | – | – | –
COc1ccc(S(=O)(=O)n2[nH]c(=O)c(CCO)c2C)c([N+](=O)[O-])c1 | – | – | – | – | – | –
